In all, about 13,000 compounds went through this assay and about 3,200 (25%) showed an effect of 50% or more. The list shows a part of the results.
These molecules were tested on P. falciparum stage V gametocytes. Conditions: 48 h, 5 µM; inhibitor.
Design: BacTiter-Glo ATP luminescence viability of purified stage V gametocytes in 384-well plates, per cent inhibition versus DMSO

Compound	% Inhibition
CC(C)C(=O)Nc1c(F)cc(F)cc1CCc1ccc(O)cc1 [TCMDC-137532]	15.35%
COc1cc(NC(=O)Nc2cc(C)nc3ccccc23)cc(OC)c1 [TCMDC-139821]	78.53%
COc1ccc(NC(=O)CSc2nc(-c3ccccc3Cl)ns2)cc1OC [TCMDC-125346]	40.34%
CCNc1cc(C(=O)N[C@@H](Cc2ccco2)[C@H](O)CNC2CCCCC2)cc(N2CCCCS2(=O)=O)c1 [TCMDC-135304]	34.63%
CN(C)c1ccc(CN2CCC(CNC(=O)c3cc(-c4cccc(F)c4)cs3)C2)cc1 (stereo not drawn) [TCMDC-134454]	71.45%
COc1cc2nc(NCCc3cccc(Cl)c3)nc(NCc3ccccc3)c2cc1OC [TCMDC-135266]	90.56%
COc1ccc2c(c1C1CCN(CCCCNC(=O)c3ccc(NC(=O)c4ccc(Cl)cc4)cc3)CC1)CCCC2 [TCMDC-138553]	46.07%
Cc1nc(N)nc(N)c1-c1cc(Cl)c(N)c(Cl)c1 [TCMDC-137386]	-88.48%
CS(=O)(=O)c1ccc(CNCc2ccc(-c3ccc(-c4nc5ccc(F)cc5[nH]4)s3)cc2)cc1 [TCMDC-132900]	4.618%
N/C(=N\c1ncccn1)Nc1cccc(Cc2ccccc2)n1 [TCMDC-138948]	-9.706%
Cc1[nH]c(C)c(-c2ccc(C(=O)c3ccc(Cl)cc3)cc2)c(=O)c1Br [TCMDC-137407]	68.89%
O=C(Nc1ccccc1F)N(CCCn1ccnc1)Cc1csc(-c2ccc(CNCc3ccccc3)cc2)n1 [TCMDC-141643]	22.98%
Cc1cc(N2CCCN(CC3CCCCC3)CC2)nc(Nc2ccc(Br)cc2)n1 [TCMDC-137133]	-10.88%
COc1ccc(OCC(=O)Nc2nc(-c3ccc(OC)cc3)c(C)s2)cc1 [TCMDC-124330]	22.09%
CN1CCCN(c2ccnc3cc4c(cc23)N(C(=O)c2ccc(Cl)cc2)CC4)CC1 [TCMDC-140240]	94.93%
COCC(C)n1c(C)cc(C(=O)CSc2nnc(Nc3ccccc3)s2)c1C (stereo not shown) [TCMDC-123611]	2.084%
CN(C)c1ccc(-c2csc(C(=O)NC3CCCCN(CCC(C)(C)C)C3)c2)cc1 (stereo not shown) [TCMDC-134487]	-62.75%
O=c1cc(NCCCNCc2ccc(C(F)(F)F)s2)[nH]c2ccccc12 [TCMDC-140767]	-70.92%
CC1(C)Cc2c(oc3ncn(CCn4cnc5oc6c(c5c4=N)CC(C)(C)SC6)c(=N)c23)CS1 [TCMDC-125795]	-5.815%
O=C(c1ccc(O)c(-c2cc(Cl)cc(Cl)c2)c1)N(CCO)CCO [TCMDC-140160]	-5.034%
CCOC(=O)c1ccc(NC(=O)N(Cc2ccc(-c3ccc(CN4CCNCC4)cc3)cc2)C2CCN(Cc3ccccc3)CC2)cc1 [TCMDC-139651]	101.9%
O=C(Cn1c(CCc2cccc(F)c2F)nc(=O)c2ccccc21)N(CCN1CCCC1)Cc1ccc(-c2ccc(C(F)(F)F)cc2)cc1 [TCMDC-141059]	66.66%
CCC1N=C(N)N=C(N)N1OCCCOc1c(Cl)cc(Cl)cc1Cl (stereo not drawn) [TCMDC-131697]	23.8%
CN1CCN(c2ccnc3ccc(NC(=O)Nc4ccccc4Br)cc23)CC1 [TCMDC-139342]	15.44%
COc1cc2nc(NC3CCN(Cc4ccccc4)CC3)nc(N)c2cc1OC [TCMDC-131886]	84.09%

Compound	% Inhibition
CCC(CCON1C(N)=NC(N)=NC1(C)C)c1ccc(Cl)c(Cl)c1 (stereo not shown) [TCMDC-131702]	42.49%
CCCC(CNCc1cccc(I)c1)CNc1cc(=O)c2ccccc2[nH]1 (stereo not shown) [TCMDC-139433]	23.15%
N=c1n(CCN2CCCCC2)c2ccccc2n1CC(O)c1ccc(Cl)c(Cl)c1 (stereo not drawn) [TCMDC-124064]	91.16%
COc1ccc(-n2ccnc2SCC(=O)Nc2cccc(C(F)(F)F)c2)c(OC)c1 [TCMDC-123545]	-5.921%
CCN(CC)c1cc(C)c2cc(NC(=O)c3cc(=O)c4ccccc4o3)ccc2n1 [TCMDC-123592]	0.01985%
CC(=O)Nc1ccc(C(=O)Nc2cccc(-c3csc(-c4nc5ccccc5[nH]4)c3)c2)cn1 [TCMDC-132405]	77.44%
CCc1ccc(NC(=O)N(CCCn2ccnc2)Cc2csc(-c3ccc(CNCc4ccccc4)cc3)n2)cc1 [TCMDC-141797]	5.722%
FC(F)(F)c1ccc(CSc2ccc3nnc(-c4ccccn4)n3n2)cc1 [TCMDC-125344]	51.34%
Cc1cc(Nc2ccncc2)n2nc(C)c(-c3ccc(Cl)cc3)c2n1 [TCMDC-124478]	102.4%
CCC1CCCCN1S(=O)(=O)c1ccc(OC)c(N2CCN(C(=O)C(Cl)(Cl)Cl)CC2)c1 (stereo not shown) [TCMDC-139255]	3.13%
CS(=O)(=O)c1ccc(CNCc2ccc(-c3cccc(-c4nc5cc(F)ccc5[nH]4)c3)cc2)cc1.O=C(O)C(F)(F)F [TCMDC-132904]	15.16%
CCOC(=O)c1ccc(Nc2cc(Nc3ccc(C(=O)OCC)cc3)nc(C)n2)cc1 [TCMDC-125781]	36.3%
N#CC1(c2ccccc2)CCN(c2nc(NCCCN3CCCC3=O)nc(N3CCCC4CCCCC43)n2)CC1 (stereo not shown) [TCMDC-139927]	-17.2%
COc1cccc(C(=O)Nc2ccc(S(=O)(=O)c3cc4c(cc3OC)CCN(C)CC4)cc2)c1 [TCMDC-133790]	79.19%
CCOc1cc(Br)c(C(C)NC(=O)c2cccc(OC)c2)cc1OCC (stereo not drawn) [TCMDC-123742]	47.1%
COc1cc(Cc2cnc(N)nc2N)cc(OCCCCCC(=O)O)c1OC [TCMDC-137677]	-23.13%
CCCc1cc(C(=O)N[C@@H](Cc2ccccc2)[C@H](O)CNC(C)C)c(F)c(N2CCCC2=O)c1 [TCMDC-135418]	10.92%
CC(C)CNC(=O)c1cncc(-c2cccc(CNC3Cc4ccccc4C3)c2)c1 [TCMDC-134219]	-68.65%
Nc1ccc2nc(C=Cc3ccccc3)[nH]c2c1 [TCMDC-124430]	29.38%
COc1ccc(-c2cnc3ccc(NC4CCC(O)CC4)nn23)cn1 (stereo not shown) [TCMDC-136694]	36.86%
Nc1nc(N)c2c(ccc3c2ccn3C2CCCCC2)n1 [TCMDC-137871]	105.4%
C[C@H](Nc1nc(C(Oc2ccccc2)c2ccccc2)nc2[nH]ncc12)c1ccccc1 (stereo partly shown) [TCMDC-136553]	53.92%
O=[N+]([O-])c1cccc(CNCC2CCN(Cc3ccc(Cl)c(Cl)c3)CC2)c1 [TCMDC-141206]	3.652%
Cc1cc(N2CCCN(C)CC2)nc(Nc2ccc(Br)cc2)n1 [TCMDC-137014]	8.487%
CC(C)Cn1cc(C2CCN(CCN3CCC(CNC(=O)c4ccc(NC(=O)c5ccc(Cl)cc5)cc4)CC3)CC2)c2ccccc21 [TCMDC-138865]	102.8%

Compound	% Inhibition
COc1ccc(-c2ccc(CNC(=O)c3cccc(C#N)c3)c(F)c2)cc1CN1CCCN(C)CC1 [TCMDC-133367]	3.232%
Cc1cccc2[nH]c(-c3cccc(-c4cccc(CNC(C)C)c4)c3)nc12 [TCMDC-132738]	-9.933%
Cc1cccc2[nH]c(-c3ccc(-c4cccc(NC(=O)NCc5ccccc5)c4)cc3)nc12 [TCMDC-133162]	-12.85%
Cc1cccn2c(=O)c3cc(C(=O)NC(C)c4ccccc4)c(=N)n(CCN4CCOCC4)c3nc12 (stereo not shown) [TCMDC-125137]	27.67%
CC1Cc2ccccc2N1S(=O)(=O)c1cccc(C(=O)Nc2nc(-c3ccccn3)cs2)c1 (stereo not shown) [TCMDC-124559]	76.73%
COc1ccc(CN(C)CCCOc2ccc(NC(=O)c3cccc4c(=O)c5cccc(C)c5[nH]c34)cc2)cc1OC [TCMDC-131850]	23.76%
CCN(CCCN1CCCCC1)c1cc(C)nc(Nc2cccc(C(F)(F)F)c2)n1 [TCMDC-132451]	9.673%
COc1ccc(CNC(=O)C2Cc3ccccc3CN2Cc2ccc3ccccc3c2)cc1 (stereo not shown) [TCMDC-141565]	-15.29%
COc1cc(CNC[C@@H](O)[C@H](Cc2ccccc2)NC(=O)c2cc(C3CCCC3)cc(N3CCCCS3(=O)=O)c2)cc(OC)c1 [TCMDC-134561]	14.07%
CC1CCCN(S(=O)(=O)c2cc(Br)cc3c2N(C(=O)C2CC2)CC3)C1 (stereo not shown) [TCMDC-123872]	16.45%
COc1cccc(CN2CCCN(Cc3cccc(NC(=O)c4ccc(Cl)c(Cl)c4)c3)CC2)c1 [TCMDC-141830]	58.26%
CC1CCN(CC[C@H]2CCCN2S(=O)(=O)c2cccc(NC(=O)c3ccc(-c4ccc(Cl)cc4)o3)c2)CC1 [TCMDC-141078]	-28.73%
O=C(Nc1ccccc1)Nc1cccc(-c2nn3c(OCC4CCCCN4)cccc3c2-c2ccncc2)c1 (stereo not drawn) [TCMDC-135465]	63.4%
Oc1ccc(CCCNc2nc(NCc3ccccc3-c3ccccc3)nc(NC3CCNCC3)n2)cc1 [TCMDC-133389]	58.76%
Cc1nnc2sc(-c3cccc(NC(=O)c4ccc(N5CCCCC5)c([N+](=O)[O-])c4)c3)nn12 [TCMDC-125211]	2.608%
COc1cc(NCCCNC(=O)c2ccc(Cl)c(Cl)c2)nc2ccccc12 [TCMDC-140373]	-10.34%
COc1ccccc1CCN(C)CCN1CCC(NC(=O)c2ccc(-c3ccc(C(F)(F)F)cc3)cc2)CC1 [TCMDC-138797]	43.57%
C=CCOc1ccc(Cc2cnc(N)nc2N)cc1CCC [TCMDC-137639]	-18.38%
CC(=O)Nc1ncc(C(=O)Nc2cccc(-c3cccc(-c4nc5c(C)cccc5[nH]4)c3)c2)s1 [TCMDC-136920]	35.18%
CCN(CC)/C(=N/C(=N)NCc1ccc(Cl)cc1Cl)NCCCCCCN/C(=N\C(=N)NCc1ccc(Cl)cc1Cl)N(CC)CC [TCMDC-131819]	120%
S=C(Nc1cccc(Cl)c1)NC1CCN(c2ccnc3cc(Cl)ccc23)C1 (stereo not drawn) [TCMDC-133400]	41.6%
CCCC(C)NC(=O)c1cnn(-c2ccc(C(C)(C)C)cc2)c1OCc1ccc(Br)cc1 (stereo not shown) [TCMDC-139598]	11.83%
CC(C)C[C@H](NC(=O)c1ccc(OCCN2CCOCC2)cc1)C(=O)NC(/C=N/N1CCCC1=O)C(C)C (stereo partly drawn) [TCMDC-136276]	20.05%
